# In the supplement of paper PMC8728848:
# Only a selection was taken, and the strongest signals are over-represented in it overall.
# Assays:
# Experiment in all cases: glycan array binding signal (z-score within array); higher = stronger binding
# Details in all cases: glycan notation: IUPAC condensed, linker removed
# [1] = biological target: Fuc(a1-2)Gal(b1-3)[Fuc(a1-4)]GlcNAc(b1-2)Man(a1-3)[Fuc(a1-2)Gal(b1-3)[Fuc(a1-4)]GlcNAc(b1-2)Man(a1-6)]Man(b1-4)GlcNAc(b1-4)GlcNAc
# How it was run: (§1)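 Columns mapping to the same glycan were averaged after glycan names were converted to IUPAC-condensed notation. The data come from 3228 arrays in the Consortium for Functional Glycomics database, limited to those with an available protein sequence. Binding is reported as a within-array Z-score averaged across arrays of one protein sequence and across linkers.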
# [2] = biological target: Fuc(a1-2)[Gal(a1-3)]Gal(b1-4)GlcNAc
# How it was run: as §1
# [3] = biological target: Fuc(a1-2)[GalNAc(a1-3)]Gal(b1-3)GalNAc(a1-3)[Fuc(a1-2)]Gal(b1-4)GlcNAc
# How it was run: as §1
# [4] = biological target: Fuc(a1-3)[Gal(b1-4)]GlcNAc(b1-6)[Gal(b1-3)GlcNAc(b1-3)]Gal(b1-4)Glc
# How it was run: as §1
# [5] = biological target: Fuc(a1-3)[Gal(b1-4)]GlcNAc6S
# How it was run: as §1
# [6] = biological target: Fuc(a1-3)[Gal3S(b1-4)]GlcNAc
# How it was run: as §1
# [7] = biological target: Gal(a1-3)Gal(b1-4)[Fuc(a1-3)]GlcNAc(b1-2)Man(a1-3)[Gal(a1-3)Gal(b1-4)[Fuc(a1-3)]GlcNAc(b1-2)Man(a1-6)]Man(b1-4)GlcNAc(b1-4)GlcNAc
# How it was run: as §1
# [8] = biological target: Gal(b1-3)GalNAc(b1-4)Gal(b1-4)Glc
# How it was run: as §1
# [9] = biological target: Gal(b1-4)GlcNAc(b1-3)Gal(b1-4)Glc
# How it was run: as §1
# [10] = biological target: Gal3S(b1-4)[Fuc(a1-3)]Glc6S
# How it was run: as §1
# [11] = biological target: Gal3S4S(b1-4)GlcNAc
# How it was run: as §1
# [12] = biological target: Gal3S6S(b1-4)GlcNAc6S
# How it was run: as §1
# [13] = biological target: Gal4S6S(b1-4)GlcNAc
# How it was run: as §1
# [14] = biological target: Gal6S(b1-4)Glc6S
# How it was run: as §1
# [15] = biological target: Gal6S(b1-4)GlcNAc
# How it was run: as §1
# [16] = biological target: Gal6S(b1-4)GlcNAc6S
# How it was run: as §1
# [17] = biological target: GalNAc(b1-3)GalNAc
# How it was run: as §1
# [18] = biological target: GlcNAc(a1-4)Gal(b1-4)GlcNAc(b1-3)Gal(b1-4)[Fuc(a1-3)]GlcNAc(b1-3)Gal(b1-4)[Fuc(a1-3)]GlcNAc
# How it was run: as §1
# [19] = biological target: GlcNAc(a1-6)Gal(b1-4)GlcNAc
# How it was run: as §1
# [20] = biological target: GlcNAc(b1-3)Gal(b1-4)Glc
# How it was run: as §1
# [21] = biological target: GlcNAc(b1-4)[GlcNAc(b1-6)]GalNAc
# How it was run: as §1
# [22] = biological target: Man(a1-3)[Man(a1-6)]Man(a1-6)[Man(a1-3)]Man
# How it was run: as §1
# [23] = biological target: Neu5Ac(a2-3)Gal(b1-4)[Fuc(a1-3)]GlcNAc(b1-3)GalNAc
# How it was run: as §1
# [24] = biological target: Neu5Ac(a2-3)[GalNAc(b1-4)]Gal(b1-4)Glc
# How it was run: as §1
# [25] = biological target: Neu5Ac(a2-6)Gal(b1-4)GlcNAc
# How it was run: as §1
# [26] = biological target: Neu5Ac(a2-6)Gal(b1-4)GlcNAc(b1-2)Man(a1-6)Man(b1-4)GlcNAc(b1-4)GlcNAc
# How it was run: as §1
binder,measurement,setting,value
"Pp2-A2 (Arabidopsis thaliana), Q07098 (protein) MPSNGDLDRQIEQLMECKPLSEADVRTLCDQARAILVEEYNVQPVKCPVTVCGDIHGQFYDLIELFRIGGNAPDTNYLFMGDYVDRGYYSVETVSLLVALKVRYRDRLTILRGNHESRQITQVYGFYDECLRKYGNANVWKYFTDLFDYLPLTALIESQVFCLHGGLSPSLDTLDNIRSLDRIQEVPHEGPMCDLLWSDPDDRCGWGISPRGAGYTFGQDIAAQFNHNNGLSLISRAHQLVMEGFNWCQDKNVVTVFSAPNYCYRCGNMAAILEIGENMEQNFLQFDPAPRQVEPDTTRKTPDYFL",glycan array binding signal (z-score),[1],2.08
same,glycan array binding signal (z-score),[2],-0.404
same,glycan array binding signal (z-score),[3],0.21
same,glycan array binding signal (z-score),[4],-0.662
same,glycan array binding signal (z-score),[5],0.633
same,glycan array binding signal (z-score),[6],-0.461
same,glycan array binding signal (z-score),[7],-0.298
same,glycan array binding signal (z-score),[8],-0.181
same,glycan array binding signal (z-score),[9],-0.032
same,glycan array binding signal (z-score),[10],4.36
same,glycan array binding signal (z-score),[11],6.14
same,glycan array binding signal (z-score),[12],4.5
same,glycan array binding signal (z-score),[13],4.54
same,glycan array binding signal (z-score),[14],4.11
same,glycan array binding signal (z-score),[15],-0.117
same,glycan array binding signal (z-score),[16],2.28
same,glycan array binding signal (z-score),[17],-0.683
same,glycan array binding signal (z-score),[18],5.17
same,glycan array binding signal (z-score),[19],-0.835
same,glycan array binding signal (z-score),[20],-0.721
same,glycan array binding signal (z-score),[21],-0.771
same,glycan array binding signal (z-score),[22],0.061
same,glycan array binding signal (z-score),[23],4.64
same,glycan array binding signal (z-score),[24],-0.213
same,glycan array binding signal (z-score),[25],-0.266
same,glycan array binding signal (z-score),[26],-0.465
